Measurements published in PubChem BioAssay (EPA / NIEHS).
Results filed as inconclusive are left out. Calls of active or inactive are those of the source. How the source made its calls, unless noted: active means hit-call score of the fitted dose curve at least 0.9, where 1 is the maximum; inactive means score below 0.9.

Key:
[1] = molecular target: Paired box protein Pax-6 (Homo sapiens) (UniProt P26367); assay: ATG_Pax6_CIS: Attagene CIS-FACTORIAL HepG2 Assay for human Paired Box 6 (PAX6) (AID 2282956); conditions: HepG2 CIS-FACTORIAL PAX6 reporter transcription, RNA readout; actives raise or lower the signal
Paired box protein Pax-6 (Homo sapiens), sequence (P26367 whole entry, looked up): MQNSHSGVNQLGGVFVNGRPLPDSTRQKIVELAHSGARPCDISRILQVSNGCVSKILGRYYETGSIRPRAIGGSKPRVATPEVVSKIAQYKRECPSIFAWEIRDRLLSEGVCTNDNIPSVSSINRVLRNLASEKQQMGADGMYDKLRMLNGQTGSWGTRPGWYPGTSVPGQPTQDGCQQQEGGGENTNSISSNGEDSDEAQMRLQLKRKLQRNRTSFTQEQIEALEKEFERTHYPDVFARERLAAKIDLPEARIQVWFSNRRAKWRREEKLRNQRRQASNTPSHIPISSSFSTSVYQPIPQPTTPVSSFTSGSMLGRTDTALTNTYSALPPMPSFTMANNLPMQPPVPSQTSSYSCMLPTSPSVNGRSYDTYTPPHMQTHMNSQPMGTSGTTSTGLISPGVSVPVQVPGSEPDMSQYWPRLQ
Method in brief: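 DMSO-referenced bidirectional fits of reporter mRNA fluorescence; HepG2 with transient cis-promoter MRTUs, 24 h post-dose, RT-PCR plus capillary electrophoresis detection.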

[2] = ATG_PPRE_CIS: Attagene CIS-FACTORIAL HepG2 Assay for human Peroxisome Proliferator-activated Response Element (PPRE) (AID 2282958); conditions: HepG2 PPRE cis-element reporter, Attagene transcription factor profiling; actives raise or lower the signal
Method in brief: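 Measured endpoint: PPRE-controlled reporter mRNA, detected by RT-PCR and capillary electrophoresis fluorescence, from transiently transfected HepG2 cells 24 h after dosing. Curves fitted in both directions using DMSO baseline.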

[3] = ATG_Sox_CIS: Attagene CIS-FACTORIAL HepG2 Assay for human SRY-box transcription factor (SOX) (AID 2282960); conditions: HepG2 Attagene cis-factorial SOX reporter, mRNA; actives raise or lower the signal
Method in brief: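 Gain- or loss-of-signal endpoint, fitted bidirectionally with DMSO as negative control. Based on reporter mRNA from transfected HepG2 cells harvested 24 h post-treatment and quantified via RT-PCR and capillary electrophoresis.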

[4] = ATG_SREBP_CIS: Attagene CIS-FACTORIAL HepG2 Assay for human Sterol Regulatory Element Binding (SREBP) (AID 2282962); conditions: HepG2 Attagene cis-factorial SREBP reporter, mRNA; actives raise or lower the signal
Method in brief: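 In this cis-format assay, HepG2 liver cells express reporters controlled by promoter elements responsive to native transcription factors. Exposure lasts 24 h; reporter mRNA fluorescence from capillary electrophoresis gives the signal, fitted bidirectionally against DMSO.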

[5] = molecular target: Signal transducer and activator of transcription 3 (Homo sapiens) (UniProt P40763); assay: ATG_STAT3_CIS: Attagene CIS-FACTORIAL HepG2 Assay for human Signal Transducer and Activator of Transcription 3 (STAT3) (AID 2282963); conditions: HepG2, Attagene cis-factorial STAT3 reporter transcription; actives raise or lower the signal
Signal transducer and activator of transcription 3 (Homo sapiens), sequence (P40763 whole entry, looked up, the tested form may be a part): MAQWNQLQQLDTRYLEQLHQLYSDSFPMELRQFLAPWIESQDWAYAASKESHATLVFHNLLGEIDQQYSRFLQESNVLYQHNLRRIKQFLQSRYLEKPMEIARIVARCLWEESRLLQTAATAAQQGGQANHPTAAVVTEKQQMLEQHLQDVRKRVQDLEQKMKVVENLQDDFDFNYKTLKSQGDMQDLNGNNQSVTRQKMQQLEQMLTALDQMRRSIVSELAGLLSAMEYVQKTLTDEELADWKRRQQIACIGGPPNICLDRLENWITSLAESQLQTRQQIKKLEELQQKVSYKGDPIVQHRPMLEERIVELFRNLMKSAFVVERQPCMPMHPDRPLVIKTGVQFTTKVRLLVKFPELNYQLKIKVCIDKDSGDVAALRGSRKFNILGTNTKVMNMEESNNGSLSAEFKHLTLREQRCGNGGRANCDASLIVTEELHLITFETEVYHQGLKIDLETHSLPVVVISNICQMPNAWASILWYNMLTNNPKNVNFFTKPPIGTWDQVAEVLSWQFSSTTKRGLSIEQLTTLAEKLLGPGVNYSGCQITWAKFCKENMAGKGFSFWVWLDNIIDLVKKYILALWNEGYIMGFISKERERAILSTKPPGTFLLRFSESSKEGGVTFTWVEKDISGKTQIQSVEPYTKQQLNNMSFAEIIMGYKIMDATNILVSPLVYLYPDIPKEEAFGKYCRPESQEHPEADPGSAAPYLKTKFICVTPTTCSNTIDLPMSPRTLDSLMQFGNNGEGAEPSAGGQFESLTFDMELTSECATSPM
Method in brief: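 Fluorescence intensity of 6-FAM-labelled reporter fragments, separated by capillary electrophoresis after RT-PCR, gave the signal. Cells were HepG2 transfected with cis-element reporter units and treated 24 h; fitting was bidirectional relative to DMSO.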

[6] = ATG_TA_CIS: Attagene CIS-FACTORIAL HepG2 Assay for human TA Basal Promoter (AID 2282964); conditions: HepG2 Attagene CIS-factorial TA basal promoter reporter; actives raise or lower the signal
Method in brief: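 Fluorescence from labelled RT-PCR reporter fragments, separated by capillary electrophoresis, gives the signal. Cells: HepG2 transiently carrying multiple reporter units, 24 h chemical dosing. Gain or loss relative to DMSO.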

[7] = ATG_TCF_b_cat_CIS: Attagene CIS-FACTORIAL HepG2 Assay for human T-Cell-Factor with beta-catenin (TCF/b-cat) (AID 2282965); conditions: HepG2 TCF/beta-catenin cis-reporter transcription, actives raise or lower the signal
Method in brief: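 HepG2, transient MRTU transfection, cis-element-driven reporters (endogenous TFs). 24 h compound exposure. Readout: reporter mRNA by RT-PCR + 6-FAM primer extension, HpaI digest, capillary electrophoresis. Gain/loss fit vs DMSO baseline.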

[8] = ATG_TAL_CIS: Attagene CIS-FACTORIAL HepG2 Assay for human TAL Basal Promoter (AID 2282966); conditions: HepG2 Attagene cis-factorial TAL promoter reporter; actives raise or lower the signal;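 further: background control endpoint measuring basal TAL promoter reporter mRNA not a specific factor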
Method in brief: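 Transiently transfected HepG2 (cis-regulated reporter units), 24 h treatment, mRNA read by fluorescent CE after RT-PCR; bidirectional fit, DMSO baseline.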

[9] = ATG_TGFb_CIS: Attagene CIS-FACTORIAL HepG2 Assay for human Transforming Growth Factor (TGF) (AID 2282967); conditions: HepG2 Attagene CIS TGFb reporter, mRNA transcription; actives raise or lower the signal
Method in brief: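 Bidirectional fitting relative to DMSO gave the endpoint. Underlying data: reporter mRNA from HepG2 cells carrying transiently transfected cis-regulated reporter constructs, harvested 24 h after dosing and analyzed by RT-PCR and capillary electrophoresis.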

[10] = ATG_VDRE_CIS: Attagene CIS-FACTORIAL HepG2 Assay for human Vitamin D Receptor Element (VDRE) (AID 2282968); conditions: HepG2 VDRE cis-reporter transcription, actives raise or lower the signal
Method in brief: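 Compounds were applied for 24 h to HepG2 cells transfected with promoter-regulated reporter units. Total RNA was reverse-transcribed, and reporter amplicons were fluorescently labelled and sized by capillary electrophoresis.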

[11] = molecular target: Nuclear receptor subfamily 1 group I member 3 (Homo sapiens) (UniProt Q14994); assay: ATG_CAR_TRANS: Attagene TRANS-FACTORIAL HepG2 Assay for human Constitutive Androstane Receptor (CAR) (AID 2282969; active means hit-call score of the fitted dose curve at least 0.9, where 1 is the maximum;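 further: activators raise reporter mRNA above DMSO so AC50 marks induction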); conditions: HepG2 Attagene TRANS-FACTORIAL CAR reporter
Nuclear receptor subfamily 1 group I member 3 (Homo sapiens), sequence (Q14994 whole entry, looked up, the tested form may be a part): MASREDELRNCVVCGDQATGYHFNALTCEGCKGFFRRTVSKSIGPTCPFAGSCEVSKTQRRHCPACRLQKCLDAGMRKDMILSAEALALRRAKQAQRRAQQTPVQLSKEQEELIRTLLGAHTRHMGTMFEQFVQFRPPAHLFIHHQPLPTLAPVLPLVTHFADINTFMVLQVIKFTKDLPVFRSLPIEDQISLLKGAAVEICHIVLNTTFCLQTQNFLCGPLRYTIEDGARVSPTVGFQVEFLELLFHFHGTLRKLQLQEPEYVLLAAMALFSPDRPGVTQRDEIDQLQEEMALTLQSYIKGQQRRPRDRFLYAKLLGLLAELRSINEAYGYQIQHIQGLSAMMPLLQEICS
Method in brief: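 Transiently transfected HepG2, multiplex TRANS reporters (CAR-Gal4 chimera driving GAL4-UAS reporter). 24 h dosing. Readout: reporter transcript by RT-PCR + capillary electrophoresis, fluorescence intensity; positive direction vs DMSO.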

[12] = molecular target: Estrogen receptor (Homo sapiens) (UniProt P03372); assay: ATG_ERa_TRANS: Attagene TRANS-FACTORIAL HepG2 Assay for human Estrogen Receptor alpha (ERa) (AID 2282970; active means hit-call score of the fitted dose curve at least 0.9, where 1 is the maximum); conditions: HepG2 Attagene TRANS ERa GAL4 reporter, mRNA
Estrogen receptor (Homo sapiens), sequence (P03372 whole entry, looked up, the tested form may be a part): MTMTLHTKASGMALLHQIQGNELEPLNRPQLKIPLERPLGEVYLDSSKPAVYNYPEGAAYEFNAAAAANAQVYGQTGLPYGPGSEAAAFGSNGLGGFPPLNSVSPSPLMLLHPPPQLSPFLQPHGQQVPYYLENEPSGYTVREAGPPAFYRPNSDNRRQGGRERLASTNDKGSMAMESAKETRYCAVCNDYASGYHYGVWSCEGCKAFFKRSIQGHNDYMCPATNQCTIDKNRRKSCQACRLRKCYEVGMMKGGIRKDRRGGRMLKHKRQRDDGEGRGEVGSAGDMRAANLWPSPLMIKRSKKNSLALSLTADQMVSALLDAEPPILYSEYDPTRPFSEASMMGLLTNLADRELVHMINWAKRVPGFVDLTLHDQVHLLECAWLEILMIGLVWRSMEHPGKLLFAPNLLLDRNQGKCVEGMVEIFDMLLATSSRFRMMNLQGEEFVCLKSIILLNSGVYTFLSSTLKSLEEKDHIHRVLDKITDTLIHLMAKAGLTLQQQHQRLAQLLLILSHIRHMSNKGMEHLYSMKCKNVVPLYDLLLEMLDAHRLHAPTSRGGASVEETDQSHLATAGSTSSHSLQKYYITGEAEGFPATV
Method in brief: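 One of 30 multiplexed endpoints from a HepG2 TRANS system, this one reports ERa-Gal4-driven reporter mRNA. Transcripts were quantified 24 hours post-dosing by fluorescent RT-PCR and capillary electrophoresis, with activity scored as induction over DMSO.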

[13] = molecular target: X-box-binding protein 1 (Homo sapiens) (UniProt P17861); assay: ATG_Xbp1_CIS: Attagene CIS-FACTORIAL HepG2 Assay for human X-box Binding Protein 1 (XBP1) (AID 2282972); conditions: HepG2 XBP1 cis-element reporter, Attagene multiplex; actives raise or lower the signal
X-box-binding protein 1 (Homo sapiens), sequence (P17861 whole entry, looked up): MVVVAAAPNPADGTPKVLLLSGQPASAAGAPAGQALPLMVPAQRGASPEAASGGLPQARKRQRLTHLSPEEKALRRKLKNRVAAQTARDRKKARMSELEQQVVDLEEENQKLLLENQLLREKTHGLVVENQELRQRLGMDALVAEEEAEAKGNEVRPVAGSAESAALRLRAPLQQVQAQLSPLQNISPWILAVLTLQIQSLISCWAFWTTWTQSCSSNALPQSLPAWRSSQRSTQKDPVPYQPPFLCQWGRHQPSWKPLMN
Method in brief: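 Changes in reporter transcript abundance, read by RT-PCR and capillary electrophoresis, reflect endogenous transcription factor activity. Transfected HepG2 cells received compound for 24 hours; DMSO defined baseline for bidirectional analysis.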

[14] = ATG_M_19_TRANS: Attagene TRANS-FACTORIAL HepG2 Assay for M19 Transcription Factor (Internal Marker) (AID 2282974; active means hit-call score of the fitted dose curve at least 0.9, where 1 is the maximum); conditions: HepG2 Attagene TRANS-FACTORIAL M19 internal marker reporter
Method in brief: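 Using RT-PCR and capillary electrophoresis, reporter mRNA from transiently transfected human HepG2 cells was quantified following 24 h exposure; activity was fitted in the positive direction against DMSO.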

[15] = ATG_GAL4_TRANS: Attagene TRANS-FACTORIAL HepG2 Assay for GAL4 (Internal Marker) (AID 2282976; active means hit-call score of the fitted dose curve at least 0.9, where 1 is the maximum); conditions: HepG2 Attagene TRANS GAL4 internal marker reporter
Method in brief: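 HepG2 cells transiently transfected with multiplexed GAL4-UAS reporter constructs were dosed for 24 h. Reporter mRNA was measured by RT-PCR, 6-FAM primer extension, HpaI digestion and capillary electrophoresis, and gain of signal was fitted relative to DMSO.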

[16] = ATG_RORE_CIS: Attagene CIS-FACTORIAL HepG2 Assay for human RAR-related Orphan Receptor Element (RORE) (AID 2282959); conditions: HepG2 Attagene cis-factorial RORE reporter, mRNA; actives raise or lower the signal
Method in brief: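 Transiently transfected HepG2 reporter cells were treated 24 h. Reporter transcripts were detected by RT-PCR and capillary electrophoresis, with bidirectional fitting against DMSO.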

[17] = molecular target: Transcription factor Sp1 (Homo sapiens) (UniProt P08047); assay: ATG_Sp1_CIS: Attagene CIS-FACTORIAL HepG2 Assay for human Specificity Protein 1 (Sp1) (AID 2282961); conditions: HepG2 Sp1 cis-reporter transcription, actives raise or lower the signal
Transcription factor Sp1 (Homo sapiens), sequence (P08047 whole entry, looked up, the tested form may be a part): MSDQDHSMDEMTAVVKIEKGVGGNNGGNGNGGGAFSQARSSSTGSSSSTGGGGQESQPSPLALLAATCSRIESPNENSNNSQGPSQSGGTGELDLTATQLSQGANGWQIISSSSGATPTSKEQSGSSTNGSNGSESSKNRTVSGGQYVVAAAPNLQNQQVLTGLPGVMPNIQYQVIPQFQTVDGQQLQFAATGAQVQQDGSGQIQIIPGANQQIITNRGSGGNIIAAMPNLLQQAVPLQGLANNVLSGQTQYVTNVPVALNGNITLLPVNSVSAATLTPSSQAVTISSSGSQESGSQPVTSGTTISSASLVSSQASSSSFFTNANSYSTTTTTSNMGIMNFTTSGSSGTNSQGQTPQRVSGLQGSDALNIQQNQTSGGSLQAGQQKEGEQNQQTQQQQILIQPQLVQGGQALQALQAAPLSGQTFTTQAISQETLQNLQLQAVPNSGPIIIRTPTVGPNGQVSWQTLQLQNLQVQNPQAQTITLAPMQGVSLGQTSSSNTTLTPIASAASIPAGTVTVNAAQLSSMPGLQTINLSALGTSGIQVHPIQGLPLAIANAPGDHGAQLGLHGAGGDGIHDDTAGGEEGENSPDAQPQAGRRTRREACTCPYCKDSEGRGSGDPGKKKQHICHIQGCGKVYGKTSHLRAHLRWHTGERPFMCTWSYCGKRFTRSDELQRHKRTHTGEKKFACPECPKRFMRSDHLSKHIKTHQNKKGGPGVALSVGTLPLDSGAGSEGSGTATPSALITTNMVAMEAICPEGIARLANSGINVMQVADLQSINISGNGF
Method in brief: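 Endpoint reflects endogenous Sp1 transcriptional activity, not an exogenous fusion protein: HepG2 cells with transfected cis-regulated reporters, 24 h dosing, RT-PCR/capillary electrophoresis mRNA read-out, DMSO-normalised bidirectional fit.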

[18] = molecular target: Steroid hormone receptor ERR1 (Homo sapiens) (UniProt P11474); assay: ATG_ERRa_TRANS: Attagene TRANS-FACTORIAL HepG2 Assay for human Estrogen-Related Receptor alpha (ERRa) (AID 2282971; active means hit-call score of the fitted dose curve at least 0.9, where 1 is the maximum); conditions: HepG2 Attagene TRANS reporter, ERRa transactivation
Steroid hormone receptor ERR1 (Homo sapiens), sequence (P11474 whole entry, looked up, the tested form may be a part): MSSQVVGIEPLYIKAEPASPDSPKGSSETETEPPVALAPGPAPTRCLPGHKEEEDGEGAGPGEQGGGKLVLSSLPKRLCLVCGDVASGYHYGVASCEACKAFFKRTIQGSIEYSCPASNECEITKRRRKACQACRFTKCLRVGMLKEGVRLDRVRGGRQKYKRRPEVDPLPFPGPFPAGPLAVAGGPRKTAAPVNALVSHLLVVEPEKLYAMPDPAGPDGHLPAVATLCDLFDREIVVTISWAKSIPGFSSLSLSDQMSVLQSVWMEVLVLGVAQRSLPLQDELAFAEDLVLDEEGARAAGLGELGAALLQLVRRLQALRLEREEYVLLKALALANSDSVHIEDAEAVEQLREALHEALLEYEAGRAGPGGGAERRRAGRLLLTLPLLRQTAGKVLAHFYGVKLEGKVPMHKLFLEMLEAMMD
Method in brief: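 HepG2 cells transiently transfected with multiplexed GAL4-UAS reporter units reading chimeric ERRa-Gal4 activity; 24 h compound exposure. Reporter mRNA measured by RT-PCR, 6-FAM labelling, HpaI digest and capillary electrophoresis; gain of signal fitted versus DMSO baseline.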

[19] = molecular target: Estrogen-related receptor gamma (Homo sapiens) (UniProt P62508); assay: ATG_ERRg_TRANS: Attagene TRANS-FACTORIAL HepG2 Assay for human Estrogen-Related Receptor gamma (ERRg) (AID 2282977; active means hit-call score of the fitted dose curve at least 0.9, where 1 is the maximum;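 further: hits increase reporter signal over DMSO so potencies reflect activators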); conditions: HepG2 Attagene TRANS reporter, ERRg transactivation
Estrogen-related receptor gamma (Homo sapiens), sequence (P62508 whole entry, looked up, the tested form may be a part): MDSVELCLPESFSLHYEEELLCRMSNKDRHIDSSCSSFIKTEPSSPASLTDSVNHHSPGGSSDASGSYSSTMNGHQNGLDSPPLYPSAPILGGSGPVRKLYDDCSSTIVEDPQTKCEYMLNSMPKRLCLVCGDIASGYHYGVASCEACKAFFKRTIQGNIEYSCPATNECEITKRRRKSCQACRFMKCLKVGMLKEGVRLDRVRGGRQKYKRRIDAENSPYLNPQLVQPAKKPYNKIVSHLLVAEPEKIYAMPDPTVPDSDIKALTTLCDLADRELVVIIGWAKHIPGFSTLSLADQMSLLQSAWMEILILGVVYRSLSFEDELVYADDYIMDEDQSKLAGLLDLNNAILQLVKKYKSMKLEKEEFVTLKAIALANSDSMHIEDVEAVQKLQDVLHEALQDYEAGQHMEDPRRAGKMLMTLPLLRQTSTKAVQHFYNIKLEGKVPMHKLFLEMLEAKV
Method in brief: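 Exogenous NR-Gal4 chimera activity measured as reporter transcript induction after 24 h in transiently transfected HepG2 cells. RNA reverse-transcribed, PCR-amplified, 6-FAM-labelled and resolved by capillary electrophoresis; increase over DMSO baseline.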

Measured: AC50

CC(C)CC(O)Cc1ccccc1 (stereo not given)
not listed: [16] | [17] | [18] | [19]
inactive: all other assays above

O=C(Nc1ccccc1)c1ccccc1O
active: [2] 100 µM | [12] 27.2 µM | [13] 44.4 µM
not listed: [9] | [10] | [11] | [14] | [15]
inactive: all other assays above

CC=CCO
inactive: [1] | [2] | [4] | [5] | [6] | [7] | [8] | [9] | [10] | [13]

CC(C)CCCCCOC(=O)CCS
not listed: [2] | [11] | [15] | [16] | [18] | [19]
inactive: all other assays above

O=C1CCCCCCCCCCCCCCCO1
active: [4] 100 µM
not listed: [2] | [10] | [14] | [15] | [17] | [19]
inactive: all other assays above
